Data on 13 compounds can be found in PubChem BioAssay (Tox21).

A short description of assay [1]: qHTS assay to identify small molecule antagonists of the thyroid receptor (TR) signaling pathway (AID 743065). Note: nearly all actives have a fitted effect of over 55% in size. Note: potency is the fitted concentration of half-maximal effect. An outline of the steps:
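GH3.TRE-Luc rat pituitary cells carrying two TR response elements driving luciferase were plated for 4 h, given compound plus 1 nM T3 (final), and incubated 23.5 h at 37 C. ONE-Glo luminescence measured reporter inhibition; CellTiter-Fluor fluorescence tracked cytotoxicity.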
For orientation: qHTS replaces the single test concentration by a dilution series.

Assay [2] has as its system thyroid hormone receptor (rat, GH3 cells). Description: qHTS assay to identify small molecule agonists of the thyroid receptor (TR) signaling pathway (AID 743066; calls by dose curve; note: potency is the fitted concentration of half-maximal effect).
In assay [3] the target is Estrogen receptor (Homo sapiens) (UniProt P03372). Description: qHTS assay to identify small molecule antagonists of the estrogen receptor alpha (ER-alpha) signaling pathway (AID 743069; active = well fitted curve in the direction sought with a large enough effect in the signal ratio in the repeat runs, not every such curve was filed as active; inconclusive = weak or mixed curves, or effect the other way; inactive = no such curve, though single readings can be large or run the other way; the % refers to the signal ratio; note: potency is the fitted concentration of half-maximal effect). In outline: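 Screening used a UAS-driven beta-lactamase reporter integrated into HEK293 cells expressing ER-alpha, stimulated with 17beta-estradiol alongside test compounds over 18 hr at 37C; signal came from LiveBLAzer B/G FRET fluorescence.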
Sequence of Estrogen receptor (Homo sapiens) (P03372 whole entry, looked up): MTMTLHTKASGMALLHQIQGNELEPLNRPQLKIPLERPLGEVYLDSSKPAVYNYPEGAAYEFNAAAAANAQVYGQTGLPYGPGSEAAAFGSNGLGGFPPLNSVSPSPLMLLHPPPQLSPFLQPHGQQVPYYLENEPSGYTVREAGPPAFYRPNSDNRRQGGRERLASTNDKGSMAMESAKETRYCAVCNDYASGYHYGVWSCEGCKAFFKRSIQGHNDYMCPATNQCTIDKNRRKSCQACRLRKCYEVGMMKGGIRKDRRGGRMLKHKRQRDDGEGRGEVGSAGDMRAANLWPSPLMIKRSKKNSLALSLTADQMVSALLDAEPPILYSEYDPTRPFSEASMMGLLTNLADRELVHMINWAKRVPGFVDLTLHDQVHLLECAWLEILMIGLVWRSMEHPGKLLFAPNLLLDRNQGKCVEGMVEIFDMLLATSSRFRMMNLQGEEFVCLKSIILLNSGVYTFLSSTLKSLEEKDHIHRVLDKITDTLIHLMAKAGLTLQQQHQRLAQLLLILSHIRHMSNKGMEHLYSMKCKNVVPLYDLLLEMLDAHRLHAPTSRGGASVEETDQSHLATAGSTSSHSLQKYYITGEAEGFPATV

Assay [4] in a line: qHTS assay to identify small molecule antagonists of the estrogen receptor alpha (ER-alpha) signaling pathway - cell viability counter screen (AID 743074; calls by dose curve; note: nearly all actives have a fitted effect of over 45% in size).
Assay [5] deals with Estrogen receptor (Homo sapiens) (UniProt P03372). Description: qHTS assay to identify small molecule agonists of the estrogen receptor alpha (ER-alpha) signaling pathway (AID 743075; calls by dose curve; note: potency is the fitted concentration of half-maximal effect).
The target is the same in assay [6]. Description: qHTS assay to identify small molecule agonists of the estrogen receptor alpha (ER-alpha) signaling pathway using the BG1 cell line (AID 743079). Note: nearly all actives have a fitted effect of over 20% in size. Note: potency is the fitted concentration of half-maximal effect.
Assay [7] is described as follows: qHTS assay to identify small molecule antagonists of the estrogen receptor alpha (ER-alpha) signaling pathway using the BG1 cell line (AID 743080; calls by dose curve;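 note: BG1 cells stimulated with 17beta-estradiol alongside compound; series mostly up to about 70 µM; nearly all actives have a fitted effect of over 25% in size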). In outline:
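Endogenous full-length ER-alpha in BG1-Luc-4E2 cells drives a stably integrated 4×ERE luciferase gene; compounds were tested against 17beta-estradiol over 21.5 h, with luminescence and multiplexed viability fluorescence recorded.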

The nature of assay [8]: qHTS assay to identify small molecule antagonists of the estrogen receptor alpha (ER-alpha) signaling pathway using the BG1 cell line - cell viability counter screen (AID 743081).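 Note: compound given together with 17beta-estradiol as the ER stimulus; nearly all actives have a fitted effect of over 45% in size.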 Note: potency is the fitted concentration of half-maximal effect.
The target in assay [9] is Aromatase (Homo sapiens) (UniProt P11511). As to the kind of experiment: qHTS assay to identify aromatase inhibitors (AID 743083). Note: nearly all actives have a fitted effect of over 55% in size. Note: potency is the fitted concentration of half-maximal effect.
Sequence of Aromatase (Homo sapiens) (P11511 whole entry, looked up): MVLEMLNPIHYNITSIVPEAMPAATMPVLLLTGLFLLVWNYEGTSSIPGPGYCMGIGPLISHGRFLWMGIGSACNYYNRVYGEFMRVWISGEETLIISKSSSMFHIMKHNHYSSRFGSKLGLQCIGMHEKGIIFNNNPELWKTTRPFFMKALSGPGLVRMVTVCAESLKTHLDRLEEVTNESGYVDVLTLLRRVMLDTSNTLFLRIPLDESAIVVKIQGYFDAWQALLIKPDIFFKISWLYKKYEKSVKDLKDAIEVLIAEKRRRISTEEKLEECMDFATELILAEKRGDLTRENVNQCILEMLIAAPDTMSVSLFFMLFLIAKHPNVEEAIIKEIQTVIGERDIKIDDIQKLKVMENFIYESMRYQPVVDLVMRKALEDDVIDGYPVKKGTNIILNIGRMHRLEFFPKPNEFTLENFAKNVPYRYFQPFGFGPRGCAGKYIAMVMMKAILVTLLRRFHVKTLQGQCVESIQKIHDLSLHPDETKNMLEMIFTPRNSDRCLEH
Assay [10] can be described thus: qHTS assay to identify aromatase inhibitors - cell viability counter screen (AID 743084).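 Note: cells stimulated with testosterone during compound exposure; nearly all actives have a fitted effect of over 55% in size.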 Note: potency is the fitted concentration of half-maximal effect.
For assay [11], the target named is Aryl hydrocarbon receptor (Homo sapiens) (UniProt P35869). Description: qHTS assay to identify small molecule that activate the aryl hydrocarbon receptor (AhR) signaling pathway (AID 743085).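 Note: HG2L7.5c1 human HepG2 liver cells with stably integrated DRE-driven firefly reporter; series mostly up to about 70 µM; nearly all actives have a fitted effect of over 15% in size.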 In outline:
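Luminescence read-out: ONE-Glo reagent, 30 min at room temperature, in HG2L7.5c1 HepG2 reporter cells treated 24 h at 37C. Viability was measured beforehand by CellTiter-Fluor fluorescence after 30 min at 37C.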

A short description of assay [12]: qHTS assay to identify small molecule that activate the aryl hydrocarbon receptor (AhR) signaling pathway - cell viability counter screen (AID 743086). Note: nearly all actives have a fitted effect of over 45% in size. Note: potency is the fitted concentration of half-maximal effect. An outline of the steps:
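HepG2-AhR-luc (HG2L7.5c1) cells, 4000/well, were preincubated 5 h at 37C, exposed to compound in qHTS format for 24 hr at 37C, then given CellTiter-Fluor for 30 min; viability was read as fluorescence in the reporter wells.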

The target of assay [13] is Peroxisome proliferator-activated receptor gamma (Homo sapiens) (UniProt P37231). Description: qHTS assay to identify small molecule agonists of the peroxisome proliferator-activated receptor gamma (PPARg) signaling pathway (AID 743094; active = well fitted activation curve with a large enough effect in the signal ratio in the repeat runs, not every such curve was filed as active; inconclusive = weak or mixed curves, or effect the other way; inactive = no such curve, though single readings can be large or run the other way; the % refers to the signal ratio). In outline: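 Fluorescence-based beta-lactamase readout in HEK293H PPARg UAS-bla cells after 17 h compound exposure (37C) and 1 h B/G FRET substrate incubation at room temperature.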
Sequence of Peroxisome proliferator-activated receptor gamma (Homo sapiens) (P37231 whole entry, looked up): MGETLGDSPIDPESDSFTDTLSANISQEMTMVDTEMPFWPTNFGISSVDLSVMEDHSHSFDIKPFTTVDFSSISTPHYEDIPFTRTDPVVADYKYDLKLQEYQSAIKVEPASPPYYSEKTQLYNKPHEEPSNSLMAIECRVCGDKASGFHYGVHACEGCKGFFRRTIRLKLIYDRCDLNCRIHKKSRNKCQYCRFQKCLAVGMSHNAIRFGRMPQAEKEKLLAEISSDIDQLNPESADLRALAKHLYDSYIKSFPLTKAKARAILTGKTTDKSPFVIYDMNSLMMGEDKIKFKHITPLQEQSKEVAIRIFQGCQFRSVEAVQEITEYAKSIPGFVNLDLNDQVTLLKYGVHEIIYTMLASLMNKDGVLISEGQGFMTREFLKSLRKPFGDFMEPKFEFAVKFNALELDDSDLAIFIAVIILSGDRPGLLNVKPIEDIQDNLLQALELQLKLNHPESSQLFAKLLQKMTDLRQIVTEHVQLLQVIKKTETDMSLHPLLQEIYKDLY

For assay [14] the target is unchanged. As to the kind of experiment: qHTS assay to identify small molecule antagonists of the peroxisome proliferator-activated receptor gamma (PPARg) signaling pathway (AID 743191; calls by dose curve; note: series mostly up to about 63 µM; nearly all actives have a fitted effect of over 30% in size). In outline: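 GeneBLAzer PPARg UAS-bla HEK293H cells carrying a UAS-driven beta-lactamase reporter were plated at 3000 cells/well, preincubated 5 h at 37C, then given compound for 17 h at 37C; LiveBLAzer B/G FRET substrate was read after 1 h at room temperature.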

The nature of assay [15]: qHTS assay to identify small molecule antagonists of the peroxisome proliferator-activated receptor gamma (PPARg) signaling pathway - cell viability counter screen (AID 743194). Note: nearly all actives have a fitted effect of over 55% in size. An outline of the steps: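 PPARg-UAS-bla HEK293H cells were plated, rested 5 h at 37 C, then treated with compounds plus rosiglitazone (50 nM final) for 17 h at 37 C; viability was then read by CellTiter-Glo luminescence after 30 min at room temperature.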

A short description of assay [16]: qHTS assay for small molecule agonists of the antioxidant response element (ARE) signaling pathway (AID 743202; active = well fitted activation curve with a large enough effect in the signal ratio in the repeat runs, not every such curve was filed as active; inconclusive = weak or mixed curves, or effect the other way; inactive = no such curve, though single readings can be large or run the other way; the % refers to the signal ratio; note: potency is the fitted concentration of half-maximal effect). In outline: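 Steps: seed ARE-bla HepG2 cells (2,000/well); incubate 5 h at 37 C; add compounds by pin tool; incubate 16 h at 37 C; add FRET substrate; read fluorescence after 2 h at RT.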
Assay [17] in a line: qHTS assay for small molecule agonists of the antioxidant response element (ARE) signaling pathway - cell viability counter screen (AID 743203; calls by dose curve; note: nearly all actives have a fitted effect of over 55% in size). In outline:
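Parallel cytotoxicity read-out for the ARE-bla screen: HepG2 reporter cells, 16 hrs with compounds, then CellTiter-Glo luminescence.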

Assay [18] can be described thus: qHTS assay for small molecule activators of the heat shock response signaling pathway - cell viability counter screen (AID 743209). Note: nearly all actives have a fitted effect of over 50% in size. In outline:
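To flag cytotoxic compounds, HSE-bla HeLa cells plated at 1500 cells/well were dosed for 5 h at 37 C, followed by the reporter FRET read and then CellTiter-Glo, with luminescence recorded 30 min after reagent addition.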

Assay [19] in a line: qHTS assay for small molecule activators of the heat shock response signaling pathway (AID 743210; active = well fitted activation curve with a large enough effect in the signal ratio in the repeat runs, with a control signal flat, not every such curve was filed as active; inconclusive = weak or mixed curves; the % refers to the signal ratio;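 note: HeLa cells with beta-lactamase reporter driven by heat shock elements; series mostly up to about 63 µM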). An outline of the steps: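 Activation of heat shock element-controlled beta-lactamase expression is measured in HeLa cells by LiveBLAzer FRET fluorescence, with compound exposure lasting 5 h at 37 C and substrate loading 2.5 h at room temperature.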
Assay [20] is described as follows: qHTS assay to identify small molecule agonists of the peroxisome proliferator-activated receptor delta (PPARd) signaling pathway - cell viability counter screen (AID 743211). Note: nearly all actives have a fitted effect of over 55% in size. An outline of the steps:
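Read-out: CellTiter-Glo luminescence, 30 min RT, measured in the same wells as the beta-lactamase reporter. Cells: GeneBLAzer PPAR delta UAS-bla HEK293H, 3000 cells/well, compound exposure 17 h at 37C.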

Values joined by “and” are separate entries in the source; they are usually repeats but may differ in a detail not shown here. Identical values can stand only once. More than one record can exist for a structure, and the calls need not agree. Active and inactive are the calls of the source. Unless noted, calls come from the whole dose curve; as a rule, active = well fitted curve in the direction sought with a large enough effect in the repeat runs; inconclusive = weak or mixed curves; inactive = no such curve, though single readings can be large; an effect the other way counts as inactive or inconclusive.

Sequence of Aryl hydrocarbon receptor (Homo sapiens) (P35869 whole entry, looked up): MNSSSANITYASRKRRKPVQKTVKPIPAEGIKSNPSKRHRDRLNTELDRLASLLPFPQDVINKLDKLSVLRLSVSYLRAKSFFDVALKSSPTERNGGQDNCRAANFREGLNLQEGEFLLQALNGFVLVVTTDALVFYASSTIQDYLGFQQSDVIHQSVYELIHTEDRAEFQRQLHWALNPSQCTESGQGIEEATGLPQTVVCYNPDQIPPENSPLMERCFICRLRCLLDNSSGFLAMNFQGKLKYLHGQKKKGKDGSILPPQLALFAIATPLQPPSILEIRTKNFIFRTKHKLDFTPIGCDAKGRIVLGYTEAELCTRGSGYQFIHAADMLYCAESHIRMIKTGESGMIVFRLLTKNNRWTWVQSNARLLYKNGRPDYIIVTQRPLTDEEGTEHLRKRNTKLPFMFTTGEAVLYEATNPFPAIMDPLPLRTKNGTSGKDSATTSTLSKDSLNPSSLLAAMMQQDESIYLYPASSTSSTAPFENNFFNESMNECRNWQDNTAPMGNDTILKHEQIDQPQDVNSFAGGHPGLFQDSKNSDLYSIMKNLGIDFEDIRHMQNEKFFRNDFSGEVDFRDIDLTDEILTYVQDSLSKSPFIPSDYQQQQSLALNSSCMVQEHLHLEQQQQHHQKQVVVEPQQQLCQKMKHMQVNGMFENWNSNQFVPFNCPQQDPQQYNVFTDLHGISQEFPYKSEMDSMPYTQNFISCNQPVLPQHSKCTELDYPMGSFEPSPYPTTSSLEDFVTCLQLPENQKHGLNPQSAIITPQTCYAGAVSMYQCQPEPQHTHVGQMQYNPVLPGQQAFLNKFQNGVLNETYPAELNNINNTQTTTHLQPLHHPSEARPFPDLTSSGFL

Turning to `CC(O)CO` (stereo not given), the Potency result in assay [1], in assay [2], in assay [3], in assay [4], in assay [5] and in assay [6] was “inactive” each time. The Potency entry in assay [7], in assay [8], in assay [9], in [10], in assay [11] and in [12] was “inactive” throughout. Moreover, in [16], the Potency entry was “inactive”. Further, the compound was called inactive in [13], in [14], in [15], in [17], in [18] and in [19]. Besides, the result in [20] was inactive.

Consider `Cc1ccc(S(=O)(=O)NC(=O)NN2CCCCCC2)cc1`, for which the Potency result in assay [1], in [2], in assay [3], in assay [4], in assay [5] and in assay [7] was “inactive” each time. The Potency result in assay [8], in [9], in assay [10], in assay [11], in [12] and in assay [16] was “inactive” in each case. For the same compound, in assay [6], the Potency entry is “inactive and 30.6 µM (active)”. For the same compound, the outcome in [13], in [15], in [17], in assay [18], in [19] and in assay [20] was inactive.

Regarding `CCCCC(CC)COC(=O)/C=C/c1ccc(OC)cc1` (stereo not given), the Potency entry in [1], in assay [2], in [3], in assay [4], in [5] and in [6] was “inactive” in each case. Besides, the Potency entry in [7], in [8], in assay [9], in assay [10], in [11] and in assay [12] was “inactive” each time. In assay [16], the Potency result was “inactive”. The compound was called inactive in [13], in [15], in assay [17], in [18], in assay [19] and in assay [20].

As for `CC(C)(Oc1ccc(C2CC2(Cl)Cl)cc1)C(=O)O` (stereo not given), the Potency result in assay [1], in [2], in assay [3], in assay [4], in assay [5] and in assay [6] was “inactive” throughout. In addition, the Potency entry in assay [7], in [8], in [9], in assay [10], in assay [11] and in [12] was “inactive” throughout. Besides, in assay [16], the Potency result was “inactive”. In addition, the compound was classed as inactive in assay [15], in [17], in [18], in assay [19] and in assay [20].

Turning to `Nc1ccn([C@H]2CC[C@@H](CO)O2)c(=O)n1`, the Potency entry in assay [1], in [2], in assay [3], in [4], in [5] and in assay [6] was “inactive” in each case. The Potency result in [7], in assay [8], in assay [9], in assay [10], in assay [12] and in [16] was “inactive” each time. Further, the call in assay [13], in assay [15], in [17], in [18], in assay [19] and in [20] was inactive.

For `Cn1c(=O)c2[nH]cnc2n(C)c1=O`, the Potency entry in assay [1], in assay [3], in assay [4], in [5], in [6] and in [7] was “inactive” in each case. The Potency result in assay [8], in assay [9], in [10], in [11], in assay [12] and in assay [16] was “inactive” in each case. Also, in assay [2], the Potency result is “inactive and 30.6 µM (active)”. The result in assay [13], in [15], in [17], in assay [18], in [19] and in assay [20] was inactive.

For `Nc1ccc(S(=O)(=O)c2ccc(N)cc2)cc1`, the Potency result in assay [1], in assay [2], in assay [3], in [4], in assay [5] and in assay [6] was “inactive” each time. Also, the Potency entry in [7], in [8], in assay [9], in [10], in assay [11] and in [12] was “inactive” throughout. The Potency result in [16] was “inactive”. Also, the call in assay [13], in assay [15], in assay [17], in assay [18], in assay [19] and in assay [20] was inactive.

On to `CC1(C)[C@@H]2CC[C@@]1(C)C(=O)C2`, for which the Potency result in assay [1], in [2], in assay [3], in assay [4], in assay [5] and in [6] was “inactive” each time. The Potency entry in assay [7], in [8], in [9], in assay [10], in [11] and in assay [12] was “inactive” in each case. The Potency result in [16] is “inactive”. In addition, the compound was called inactive in [15], in assay [17], in assay [18], in [19] and in [20].

Regarding `Cc1cc(=O)n(-c2ccccc2)n1C`, the Potency result in assay [1], in assay [2], in [3], in assay [4], in [5] and in assay [6] was “inactive” each time. For the same compound, the Potency entry in assay [7], in assay [8], in assay [9], in assay [10], in assay [11] and in [12] was “inactive” throughout. In addition, the Potency result in assay [16] is “inactive”. Moreover, the outcome in assay [13], in assay [14], in assay [15], in assay [17], in [18] and in assay [20] was inactive.

With `NC(N)=NC(=O)c1nc(Cl)c(N)nc1N`, the Potency in [1] was 21.1 µM (active) and 54.8 µM (active); in assay [16] it was “inactive and 25.3 µM (active)”. For the same compound, the Potency result in assay [2], in assay [3], in assay [4], in [5], in [6] and in assay [7] was “inactive” throughout. Further, the Potency entry in [8], in assay [9], in [10], in [11] and in assay [12] was “inactive” each time. For the same compound, the outcome in assay [13], in assay [15], in assay [17], in [18], in assay [19] and in [20] was inactive.

On to `O=C1CN(/N=C/c2ccc([N+](=O)[O-])o2)C(=O)N1`, for which the Potency entry in [1], in assay [2], in assay [4], in [7] and in assay [11] was “inactive” each time. The Potency in [3] was 49 µM [inconclusive] (active); in [5], 2.39 µM [inconclusive] (active) and inactive; in [6], 531 nM (active) and inactive; in assay [8], 43.1 µM (active); in assay [9], 26.6 µM (active) and 43.1 µM (active); in assay [10], 30.5 µM (active). Further, the Potency is 30.5 µM (active) and 48.6 µM (active) in assay [12]; 17.2 µM (active) and 26.6 µM (active) in [16]. Besides, the compound was called inactive in [15], in [18], in assay [19] and in assay [20].

For `O=c1cc[nH]c(=S)[nH]1`, the Potency entry in assay [1], in assay [2], in [3], in assay [4], in assay [5] and in assay [6] was “inactive” throughout. Moreover, the Potency entry in [7], in assay [8], in assay [9], in [10], in assay [11] and in assay [12] was “inactive” in each case. Also, the Potency result in assay [16] was “inactive”. Besides, the call in [13], in assay [14], in assay [15], in assay [17], in assay [18] and in assay [19] was inactive. Besides, the outcome in [20] was inactive.

`Cc1cc(=O)[nH]c(=S)[nH]1`: the Potency entry in [1], in assay [2], in assay [3], in assay [4], in assay [5] and in assay [6] was “inactive” each time. Besides, the Potency result in assay [7], in [8], in assay [9], in assay [10], in assay [11] and in assay [12] was “inactive” in each case. Moreover, in assay [16], the Potency entry was “inactive”. Also, the result in assay [13], in assay [14], in assay [15], in assay [17], in [18] and in [19] was inactive. For the same compound, in [20], the compound was classed as inactive.
